PMC7862700, “An all-to-all approach to the identification of sequence-specific readers for epigenetic DNA modifications on cytosine”

How the values were obtained:
Assay in all cases: DAPPL (digital affinity profiling via proximity ligation, sequencing); 10 mM Tris-HCl pH 7.5, 50 mM NaCl, 1 mM DTT, 4% glycerol, room temperature, 30 min; GST-TFs on glutathione beads, 16-mer random dsDNA library, 0.1% formaldehyde crosslink after washing; high values mean tight binding
FLI1 = molecular target: T1, FLI1 (Homo sapiens, UniProt Q01543 1-452); conditions: protein: recombinant; tags: N-terminal GST; dsDNA, one strand shown
T1 sequence: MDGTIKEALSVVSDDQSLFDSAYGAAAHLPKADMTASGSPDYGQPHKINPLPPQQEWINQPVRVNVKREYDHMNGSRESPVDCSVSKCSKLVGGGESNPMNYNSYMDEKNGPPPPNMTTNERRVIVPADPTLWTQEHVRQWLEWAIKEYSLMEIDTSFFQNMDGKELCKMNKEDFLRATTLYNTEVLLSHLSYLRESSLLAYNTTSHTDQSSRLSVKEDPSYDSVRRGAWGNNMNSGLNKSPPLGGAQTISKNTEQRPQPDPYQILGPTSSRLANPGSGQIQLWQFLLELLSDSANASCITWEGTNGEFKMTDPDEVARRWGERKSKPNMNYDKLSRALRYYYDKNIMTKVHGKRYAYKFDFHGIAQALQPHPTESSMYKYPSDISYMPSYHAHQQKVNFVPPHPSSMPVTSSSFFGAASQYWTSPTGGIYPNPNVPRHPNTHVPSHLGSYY
Method in brief: (§1)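 A tag-only sample was pooled with DNA-barcoded human transcription factors that had been expressed in yeast as GST fusions and captured on glutathione beads. The pools were incubated for 30 min at room temperature with 200 nmole of a random double-stranded 16-mer DNA library in Tris/NaCl/DTT/glycerol buffer, then washed, crosslinked with 0.1% formaldehyde, proximity-ligated (BsaI/T4 ligase, 1 h, 37 °C), PCR-amplified and sequenced on an Illumina NextSeq500. Binding signal is each hexamer's read frequency for a factor divided by its frequency for the tag-only sample.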

ELK1 = molecular target: T2, ELK1 (Homo sapiens, UniProt P19419 1-428); conditions: protein: recombinant; tags: N-terminal GST; dsDNA, one strand shown
T2 sequence: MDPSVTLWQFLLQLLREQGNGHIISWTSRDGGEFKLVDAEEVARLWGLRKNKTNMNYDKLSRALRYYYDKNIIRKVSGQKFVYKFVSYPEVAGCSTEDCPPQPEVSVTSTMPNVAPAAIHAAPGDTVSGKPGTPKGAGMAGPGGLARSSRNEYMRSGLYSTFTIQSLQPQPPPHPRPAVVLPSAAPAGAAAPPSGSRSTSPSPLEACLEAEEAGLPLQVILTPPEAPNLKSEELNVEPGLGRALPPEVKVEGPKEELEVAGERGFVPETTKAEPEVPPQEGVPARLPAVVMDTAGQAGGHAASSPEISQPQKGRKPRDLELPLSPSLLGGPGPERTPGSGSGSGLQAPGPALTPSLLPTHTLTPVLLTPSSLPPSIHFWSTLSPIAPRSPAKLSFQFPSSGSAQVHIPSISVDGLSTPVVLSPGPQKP
Method in brief: as §1

GABPA = molecular target: T3, GABPA (Homo sapiens, UniProt Q06546 1-454); conditions: protein: recombinant; tags: N-terminal GST; dsDNA, one strand shown
T3 sequence: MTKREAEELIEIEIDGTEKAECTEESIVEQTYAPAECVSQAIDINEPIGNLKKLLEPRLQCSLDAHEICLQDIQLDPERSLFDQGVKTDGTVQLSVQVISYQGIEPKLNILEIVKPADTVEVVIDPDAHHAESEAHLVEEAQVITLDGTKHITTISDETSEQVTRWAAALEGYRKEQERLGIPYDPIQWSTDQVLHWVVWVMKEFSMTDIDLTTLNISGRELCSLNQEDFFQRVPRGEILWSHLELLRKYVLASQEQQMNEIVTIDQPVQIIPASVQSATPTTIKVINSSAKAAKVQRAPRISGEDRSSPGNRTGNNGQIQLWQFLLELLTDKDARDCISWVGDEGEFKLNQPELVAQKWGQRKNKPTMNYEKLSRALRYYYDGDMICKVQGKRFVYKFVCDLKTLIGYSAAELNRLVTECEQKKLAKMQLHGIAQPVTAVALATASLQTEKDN
Method in brief: as §1

ERG = molecular target: T4, ERG (Homo sapiens, UniProt P11308 1-479); conditions: protein: recombinant; tags: N-terminal GST; dsDNA, one strand shown
T4 sequence: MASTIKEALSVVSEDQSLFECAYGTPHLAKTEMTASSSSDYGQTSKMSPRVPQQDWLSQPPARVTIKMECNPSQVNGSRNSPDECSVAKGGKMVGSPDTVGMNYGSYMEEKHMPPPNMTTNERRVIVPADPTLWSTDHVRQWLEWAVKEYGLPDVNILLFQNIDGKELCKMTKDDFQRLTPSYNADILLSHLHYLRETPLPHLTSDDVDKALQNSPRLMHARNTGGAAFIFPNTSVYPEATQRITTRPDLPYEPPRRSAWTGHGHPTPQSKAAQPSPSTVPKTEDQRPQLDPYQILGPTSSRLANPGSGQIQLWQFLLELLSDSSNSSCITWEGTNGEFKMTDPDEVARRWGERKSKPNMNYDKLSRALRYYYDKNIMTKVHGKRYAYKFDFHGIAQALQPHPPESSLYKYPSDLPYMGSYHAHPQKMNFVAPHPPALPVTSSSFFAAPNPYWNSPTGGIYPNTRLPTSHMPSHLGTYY
Method in brief: as §1

ELF1 = ELF1 (Homo sapiens, UniProt P32519 1-619); conditions: protein: recombinant; tags: N-terminal GST; dsDNA, one strand shown
Method in brief: as §1

EHF = molecular target: T5, EHF (Homo sapiens, UniProt Q9NZC4 1-300); conditions: protein: recombinant; tags: N-terminal GST; dsDNA, one strand shown
T5 sequence: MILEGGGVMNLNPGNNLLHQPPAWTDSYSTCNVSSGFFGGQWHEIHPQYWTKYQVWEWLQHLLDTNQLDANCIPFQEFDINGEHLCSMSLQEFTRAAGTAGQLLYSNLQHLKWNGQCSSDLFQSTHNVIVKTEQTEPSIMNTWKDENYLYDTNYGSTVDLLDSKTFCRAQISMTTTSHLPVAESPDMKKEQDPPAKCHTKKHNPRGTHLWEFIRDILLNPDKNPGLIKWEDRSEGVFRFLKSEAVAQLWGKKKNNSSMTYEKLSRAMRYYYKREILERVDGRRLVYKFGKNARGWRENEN
Method in brief: as §1

SPI1 = SPI1 (Homo sapiens, UniProt P17947 1-270); conditions: protein: recombinant; tags: N-terminal GST; dsDNA, one strand shown
Method in brief: as §1

SPIB = SPIB (Homo sapiens, UniProt Q01892 1-262); conditions: protein: recombinant; tags: N-terminal GST; dsDNA, one strand shown
Method in brief: as §1

ELK3 = molecular target: T6, ELK3 (Homo sapiens, UniProt P41970 1-407); conditions: protein: recombinant; tags: N-terminal GST; dsDNA, one strand shown
T6 sequence: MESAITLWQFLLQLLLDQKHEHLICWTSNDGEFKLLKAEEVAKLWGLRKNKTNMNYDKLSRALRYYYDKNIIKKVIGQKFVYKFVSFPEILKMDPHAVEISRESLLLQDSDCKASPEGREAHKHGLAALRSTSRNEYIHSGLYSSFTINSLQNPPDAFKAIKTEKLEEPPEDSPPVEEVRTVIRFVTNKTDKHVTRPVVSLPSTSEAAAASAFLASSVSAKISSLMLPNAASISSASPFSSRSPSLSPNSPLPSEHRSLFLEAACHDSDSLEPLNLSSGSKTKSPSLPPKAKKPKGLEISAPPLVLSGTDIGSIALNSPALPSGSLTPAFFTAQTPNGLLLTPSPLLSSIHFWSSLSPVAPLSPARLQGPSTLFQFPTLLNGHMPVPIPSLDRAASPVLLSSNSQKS
Method in brief: as §1

FEV = molecular target: T7, FEV (Homo sapiens, UniProt Q99581 1-238); conditions: protein: recombinant; tags: N-terminal GST; dsDNA, one strand shown
T7 sequence: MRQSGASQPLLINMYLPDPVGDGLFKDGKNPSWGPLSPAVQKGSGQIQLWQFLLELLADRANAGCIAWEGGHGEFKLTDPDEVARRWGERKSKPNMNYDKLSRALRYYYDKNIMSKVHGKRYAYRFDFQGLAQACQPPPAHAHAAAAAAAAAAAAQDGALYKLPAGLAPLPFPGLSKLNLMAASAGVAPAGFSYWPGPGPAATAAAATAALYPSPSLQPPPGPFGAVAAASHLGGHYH
Method in brief: as §1

ETV5 = ETV5 (Homo sapiens, UniProt P41161 1-510); conditions: protein: recombinant; tags: N-terminal GST; dsDNA, one strand shown
Method in brief: as §1

HSF1 = HSF1 (Homo sapiens, UniProt Q00613 1-529); conditions: protein: recombinant; tags: N-terminal GST; chain copies: 3; dsDNA, one strand shown
Method in brief: as §1

SPIC = molecular target: T8, SPIC (Homo sapiens, UniProt Q8N5J4 1-248); conditions: protein: recombinant; tags: N-terminal GST; dsDNA, one strand shown
T8 sequence: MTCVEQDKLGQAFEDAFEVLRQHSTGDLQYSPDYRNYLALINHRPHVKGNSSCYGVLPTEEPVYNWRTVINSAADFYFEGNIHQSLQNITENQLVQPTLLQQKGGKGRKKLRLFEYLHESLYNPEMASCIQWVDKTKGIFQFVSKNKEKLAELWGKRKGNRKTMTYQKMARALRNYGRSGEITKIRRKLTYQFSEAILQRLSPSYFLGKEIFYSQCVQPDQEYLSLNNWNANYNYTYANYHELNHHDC
Method in brief: as §1

ELF4 = ELF4 (Homo sapiens, UniProt Q99607 1-663); conditions: protein: recombinant; tags: N-terminal GST; dsDNA, one strand shown
Method in brief: as §1

ELK4 = molecular target: T9, ELK4 (Homo sapiens, UniProt P28324-2 1-405); conditions: protein: recombinant; tags: N-terminal GST; dsDNA, one strand shown
T9 sequence: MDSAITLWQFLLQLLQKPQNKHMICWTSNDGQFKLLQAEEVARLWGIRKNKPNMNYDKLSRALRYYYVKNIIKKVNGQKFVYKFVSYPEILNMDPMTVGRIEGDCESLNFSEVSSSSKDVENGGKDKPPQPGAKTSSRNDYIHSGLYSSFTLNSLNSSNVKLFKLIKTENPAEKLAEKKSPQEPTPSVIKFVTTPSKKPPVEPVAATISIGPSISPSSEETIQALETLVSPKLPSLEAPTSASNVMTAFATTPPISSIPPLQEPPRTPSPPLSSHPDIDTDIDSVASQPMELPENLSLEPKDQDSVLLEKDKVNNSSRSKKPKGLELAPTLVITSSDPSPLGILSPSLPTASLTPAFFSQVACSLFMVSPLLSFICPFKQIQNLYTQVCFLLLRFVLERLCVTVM
Method in brief: as §1

ETV2 = molecular target: T10, ETV2 (Homo sapiens, UniProt O00321 1-342); conditions: protein: recombinant; tags: N-terminal GST; dsDNA, one strand shown
T10 sequence: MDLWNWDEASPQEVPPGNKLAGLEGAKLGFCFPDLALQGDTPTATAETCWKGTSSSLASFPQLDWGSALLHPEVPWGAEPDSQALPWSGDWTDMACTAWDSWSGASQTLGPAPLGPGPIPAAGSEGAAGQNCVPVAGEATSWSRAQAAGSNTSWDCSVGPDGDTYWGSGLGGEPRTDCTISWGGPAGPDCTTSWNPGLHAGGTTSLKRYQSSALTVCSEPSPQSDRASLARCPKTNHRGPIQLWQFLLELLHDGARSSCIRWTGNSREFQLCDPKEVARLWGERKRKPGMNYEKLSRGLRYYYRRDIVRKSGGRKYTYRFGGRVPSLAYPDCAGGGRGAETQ
Method in brief: as §1

ELF3 = molecular target: T11, ELF3 (Homo sapiens, UniProt P78545 1-371); conditions: protein: recombinant; tags: N-terminal GST; dsDNA, one strand shown
T11 sequence: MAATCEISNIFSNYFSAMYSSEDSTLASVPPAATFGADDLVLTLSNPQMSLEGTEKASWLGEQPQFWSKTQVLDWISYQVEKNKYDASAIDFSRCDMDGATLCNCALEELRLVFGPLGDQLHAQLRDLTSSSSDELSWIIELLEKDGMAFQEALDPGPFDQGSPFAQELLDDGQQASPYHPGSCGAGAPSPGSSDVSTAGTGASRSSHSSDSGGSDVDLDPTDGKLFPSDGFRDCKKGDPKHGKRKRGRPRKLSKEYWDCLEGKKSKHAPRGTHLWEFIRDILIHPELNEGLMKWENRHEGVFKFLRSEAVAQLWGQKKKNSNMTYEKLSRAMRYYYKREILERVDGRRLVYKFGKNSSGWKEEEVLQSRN
Method in brief: as §1

CRX = CRX (Homo sapiens, UniProt O43186 1-299); conditions: protein: recombinant; tags: N-terminal GST; dsDNA, one strand shown
Method in brief: as §1

ETV1 = ETV1 (Homo sapiens, UniProt P50549 1-477); conditions: protein: recombinant; tags: N-terminal GST; dsDNA, one strand shown
Method in brief: as §1

Sequence of ETV5 (P41161 whole entry): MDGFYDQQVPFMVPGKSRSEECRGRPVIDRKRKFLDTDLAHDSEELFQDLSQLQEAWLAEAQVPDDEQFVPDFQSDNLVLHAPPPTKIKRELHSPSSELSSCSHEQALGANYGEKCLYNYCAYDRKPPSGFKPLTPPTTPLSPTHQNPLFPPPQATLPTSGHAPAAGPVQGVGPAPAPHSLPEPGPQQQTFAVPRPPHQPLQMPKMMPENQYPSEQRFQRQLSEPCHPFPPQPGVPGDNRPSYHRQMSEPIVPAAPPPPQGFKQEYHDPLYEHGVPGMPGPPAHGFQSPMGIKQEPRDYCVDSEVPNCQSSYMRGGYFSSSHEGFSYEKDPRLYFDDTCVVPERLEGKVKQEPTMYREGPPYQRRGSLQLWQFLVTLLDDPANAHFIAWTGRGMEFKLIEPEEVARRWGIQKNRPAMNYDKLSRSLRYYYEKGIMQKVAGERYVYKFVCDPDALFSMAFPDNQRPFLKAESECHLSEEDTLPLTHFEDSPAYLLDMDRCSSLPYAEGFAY
Sequence of SPIB (Q01892 whole entry): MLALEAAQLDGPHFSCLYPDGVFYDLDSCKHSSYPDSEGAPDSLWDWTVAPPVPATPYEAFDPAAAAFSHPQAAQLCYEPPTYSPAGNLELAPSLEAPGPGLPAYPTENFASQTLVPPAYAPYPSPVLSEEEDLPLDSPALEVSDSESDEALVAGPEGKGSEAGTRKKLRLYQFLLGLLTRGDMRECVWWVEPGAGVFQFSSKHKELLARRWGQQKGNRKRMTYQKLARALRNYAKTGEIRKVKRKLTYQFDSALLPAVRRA
Sequence of CRX (O43186 whole entry): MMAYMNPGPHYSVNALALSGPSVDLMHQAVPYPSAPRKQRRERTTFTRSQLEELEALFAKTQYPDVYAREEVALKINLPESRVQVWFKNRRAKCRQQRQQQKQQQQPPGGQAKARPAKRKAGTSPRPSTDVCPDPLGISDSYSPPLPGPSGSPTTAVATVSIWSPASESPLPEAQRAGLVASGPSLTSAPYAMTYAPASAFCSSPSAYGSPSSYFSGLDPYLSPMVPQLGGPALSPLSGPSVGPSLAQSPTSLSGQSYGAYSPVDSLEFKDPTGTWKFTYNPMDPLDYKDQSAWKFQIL
Sequence of ELF1 (P32519 whole entry): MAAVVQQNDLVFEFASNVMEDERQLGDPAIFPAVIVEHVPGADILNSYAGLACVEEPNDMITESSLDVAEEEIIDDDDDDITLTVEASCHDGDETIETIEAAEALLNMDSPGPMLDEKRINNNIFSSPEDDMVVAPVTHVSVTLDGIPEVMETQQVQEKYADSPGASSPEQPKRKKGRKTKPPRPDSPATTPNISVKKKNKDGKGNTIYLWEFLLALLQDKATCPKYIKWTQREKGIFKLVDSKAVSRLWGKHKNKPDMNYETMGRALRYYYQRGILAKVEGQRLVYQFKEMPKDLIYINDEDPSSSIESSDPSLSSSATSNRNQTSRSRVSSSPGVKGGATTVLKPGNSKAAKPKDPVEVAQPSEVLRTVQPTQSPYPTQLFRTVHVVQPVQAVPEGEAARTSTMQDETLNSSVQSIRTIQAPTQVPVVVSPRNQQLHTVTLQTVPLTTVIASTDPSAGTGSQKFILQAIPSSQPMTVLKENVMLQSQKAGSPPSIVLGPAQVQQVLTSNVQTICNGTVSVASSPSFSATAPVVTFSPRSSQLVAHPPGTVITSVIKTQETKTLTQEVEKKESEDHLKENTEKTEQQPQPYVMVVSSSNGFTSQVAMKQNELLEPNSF
Sequence of HSF1 (Q00613 whole entry): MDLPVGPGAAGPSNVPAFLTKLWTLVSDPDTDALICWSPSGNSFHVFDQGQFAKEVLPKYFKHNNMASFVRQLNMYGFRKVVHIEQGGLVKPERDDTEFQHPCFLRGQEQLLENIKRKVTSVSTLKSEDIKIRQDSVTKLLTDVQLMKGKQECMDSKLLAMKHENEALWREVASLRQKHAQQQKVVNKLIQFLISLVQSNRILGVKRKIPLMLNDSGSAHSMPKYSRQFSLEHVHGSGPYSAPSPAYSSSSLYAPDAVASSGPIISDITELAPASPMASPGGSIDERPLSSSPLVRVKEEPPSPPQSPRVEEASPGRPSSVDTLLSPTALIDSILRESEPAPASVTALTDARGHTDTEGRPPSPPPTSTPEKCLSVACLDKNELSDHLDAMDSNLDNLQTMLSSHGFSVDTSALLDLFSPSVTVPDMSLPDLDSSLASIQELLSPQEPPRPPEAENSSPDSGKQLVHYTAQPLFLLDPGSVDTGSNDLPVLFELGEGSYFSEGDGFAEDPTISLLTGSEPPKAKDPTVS
Sequence of ELF4 (Q99607 whole entry): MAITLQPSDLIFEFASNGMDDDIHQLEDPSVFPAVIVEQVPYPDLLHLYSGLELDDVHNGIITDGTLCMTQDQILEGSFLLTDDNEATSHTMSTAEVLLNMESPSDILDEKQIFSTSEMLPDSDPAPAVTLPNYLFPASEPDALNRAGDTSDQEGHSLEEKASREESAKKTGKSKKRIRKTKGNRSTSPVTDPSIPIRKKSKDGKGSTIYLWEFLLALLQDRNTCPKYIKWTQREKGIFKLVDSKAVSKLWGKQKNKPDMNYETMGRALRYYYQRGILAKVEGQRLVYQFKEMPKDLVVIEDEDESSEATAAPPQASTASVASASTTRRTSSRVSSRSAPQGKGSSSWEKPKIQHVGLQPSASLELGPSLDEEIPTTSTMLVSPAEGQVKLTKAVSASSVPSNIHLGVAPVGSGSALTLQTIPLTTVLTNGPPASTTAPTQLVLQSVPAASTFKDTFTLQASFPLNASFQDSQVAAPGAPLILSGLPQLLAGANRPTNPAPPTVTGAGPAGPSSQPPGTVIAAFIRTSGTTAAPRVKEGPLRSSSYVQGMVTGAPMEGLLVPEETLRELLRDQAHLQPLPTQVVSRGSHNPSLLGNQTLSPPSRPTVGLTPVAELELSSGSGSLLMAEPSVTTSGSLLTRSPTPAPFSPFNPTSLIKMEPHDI
Sequence of ETV1 (P50549 whole entry): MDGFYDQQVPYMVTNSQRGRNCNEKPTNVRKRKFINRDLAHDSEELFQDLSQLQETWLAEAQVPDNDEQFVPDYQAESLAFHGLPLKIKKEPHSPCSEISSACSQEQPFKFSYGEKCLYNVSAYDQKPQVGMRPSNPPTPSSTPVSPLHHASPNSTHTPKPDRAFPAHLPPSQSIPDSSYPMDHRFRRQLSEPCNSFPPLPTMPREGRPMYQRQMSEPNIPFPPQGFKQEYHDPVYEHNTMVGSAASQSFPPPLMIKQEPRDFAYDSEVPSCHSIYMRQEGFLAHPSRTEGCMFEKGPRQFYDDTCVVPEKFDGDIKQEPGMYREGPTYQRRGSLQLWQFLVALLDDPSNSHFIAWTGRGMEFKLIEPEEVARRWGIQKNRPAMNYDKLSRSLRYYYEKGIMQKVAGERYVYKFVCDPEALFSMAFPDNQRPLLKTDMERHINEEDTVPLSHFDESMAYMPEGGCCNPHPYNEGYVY

**Q.** Which results are given for CCCGGA?
**A.** binding signal (FLI1): 2.74 fold enrichment (6-mer frequency, TF over GST control); binding signal (ELK1): 2.61 fold enrichment (6-mer frequency, TF over GST control); binding signal (GABPA): 2.61 fold enrichment (6-mer frequency, TF over GST control); binding signal (ERG): 2.99 fold enrichment (6-mer frequency, TF over GST control); binding signal (ELF1): 2.87 fold enrichment (6-mer frequency, TF over GST control); binding signal (EHF): 2.95 fold enrichment (6-mer frequency, TF over GST control); binding signal (SPI1): 2.47 fold enrichment (6-mer frequency, TF over GST control); binding signal (SPIB): 3.06 fold enrichment (6-mer frequency, TF over GST control); binding signal (ELK3): 2.85 fold enrichment (6-mer frequency, TF over GST control); binding signal (FEV): 2.77 fold enrichment (6-mer frequency, TF over GST control); binding signal (ETV5): 3.14 fold enrichment (6-mer frequency, TF over GST control); binding signal (HSF1): 1.14 fold enrichment (6-mer frequency, TF over GST control); binding signal (SPIC): 2.52 fold enrichment (6-mer frequency, TF over GST control); binding signal (ELF4): 2.6 fold enrichment (6-mer frequency, TF over GST control); binding signal (ELK4): 2.16 fold enrichment (6-mer frequency, TF over GST control); binding signal (ETV2): 2.55 fold enrichment (6-mer frequency, TF over GST control); binding signal (ELF3): 2.88 fold enrichment (6-mer frequency, TF over GST control); binding signal (CRX): 1.03 fold enrichment (6-mer frequency, TF over GST control); binding signal (ETV1): 2.98 fold enrichment (6-mer frequency, TF over GST control)
